PubChem BioAssay AID1159580 (chemical genetic matrix, 2015)
The whole screen tested about 5,500 compounds, of which about 2,000 (36%) were called active. Not shown: some 18% with an inconclusive outcome. Cut-off read from the data, not from the text of the source: active = normalized growth mostly below about 0.91 (no sharp cut-off); inconclusive = no clear call, values can overlap the other calls; inactive = mostly above about 0.92. The list shows a part of the results.

Assay: chemical genetic growth profiling, strain panel (AID 1159580);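 note: tested at 20 µM; growth read once vehicle control cultures reached saturation at 30 °C; 1 = growth at the plate median or of vehicle wells; lower values mean less growth of the strain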
Conditions: S. cerevisiae deletion strains, growth OD
[1] = locus YAL013W, strain DEP1, stronger effect = lower value
[2] = locus YBR229C, strain ROT2, stronger effect = lower value
[3] = locus YCL061C, strain MRC1, stronger effect = lower value
[4] = locus YDL101C, strain DUN1, stronger effect = lower value
[5] = locus YDR150W, strain NUM1, stronger effect = lower value
[6] = locus YEL061C, strain CIN8, stronger effect = lower value
[7] = locus YGR078C, strain PAC10, stronger effect = lower value
[8] = locus YHR030C, strain SLT2, stronger effect = lower value
[9] = locus YHR087W, strain rtc3, stronger effect = lower value
[10] = locus YJR075W, strain HOC1, stronger effect = lower value
[11] = locus YKL190W, strain CNB1, stronger effect = lower value
[12] = locus YLR039C, strain RIC1, stronger effect = lower value
[13] = locus YLR058C, strain SHM2 (second series), stronger effect = lower value
[14] = locus YLR085C, strain ARP6, stronger effect = lower value
[15] = locus YLR262C, strain YPT6, stronger effect = lower value
[16] = locus YML094W, strain GIM5, stronger effect = lower value
[17] = locus YMR219W, strain ESC1, stronger effect = lower value
[18] = locus YMR263W, strain SAP30, stronger effect = lower value
[19] = locus YNL153C, strain GIM3, stronger effect = lower value
[20] = locus YNL298W, strain CLA4 (second series), stronger effect = lower value
[21] = locus YNL322C, strain KRE1, stronger effect = lower value
[22] = locus YNR030W, strain Alg12, stronger effect = lower value
[23] = locus YPL055C, strain LGE1, stronger effect = lower value
[24] = locus YPL241C, strain CIN2, stronger effect = lower value
[25] = locus YPR135W, strain CTF4, stronger effect = lower value

Measured: normalized growth

O=S(=O)(c1cc(Br)c(Br)s1)N1CCCCC1
inactive: [1] 1.01 | [2] 0.993 | [3] 0.967 | [4] 0.963 | locus YDL134C, strain PPH21, stronger effect = lower value 1.02 | [5] 1.01 | [6] 1.01 | [7] 1.01 | locus YGR229C, strain SMI1, stronger effect = lower value 0.984 | [8] 1.14 | [9] 1.03 | locus YJR043C, strain POL32, stronger effect = lower value 0.964 | [10] 1.01 | [11] 1.02 | [12] 0.942 | [13] 1.01 | [14] 1.02 | [15] 0.991 | [16] 1 | [17] 1 | [18] 1 | [19] 0.955 | [20] 1.02 | [21] 1.02 | [22] 1.03 | [23] 0.946 | [24] 1 | [25] 1.04

COc1ccc(OC)c(S(=O)(=O)NCc2c(F)cccc2Cl)c1
inactive: [1] 0.994 | [2] 1.01 | [3] 1.01 | [4] 1.02 | [5] 0.985 | [6] 1.04 | [7] 1.02 | [8] 1.02 | [9] 1 | [10] 1.01 | [11] 1.01 | [12] 0.928 | [13] 1.02 | [14] 1.02 | [15] 0.893 | [16] 0.992 | [17] 1.01 | [18] 1.01 | locus YMR307W, strain GAS1, stronger effect = lower value 1.09 | [19] 0.993 | [20] 1.02 | [21] 1.01 | [22] 1.02 | locus YOL006C, strain TOP1, stronger effect = lower value 0.98 | [23] 1.02 | [24] 1.01 | [25] 1.01

COc1cc(Cl)c(NS(=O)(=O)c2cc(Br)c(Br)s2)c(OC)c1
active: [8] 0.664 | locus YLR113W, strain HOG1, stronger effect = lower value 0.815 | locus YPL256C, strain CLN2, stronger effect = lower value 0.856
inactive: locus YAR019C, strain CDC15, stronger effect = lower value 0.96 | locus YBL105C, strain PKC1, stronger effect = lower value 0.977 | locus YBR135W, strain CKS1, stronger effect = lower value 0.967 | locus YBR136W, strain MEC1, stronger effect = lower value 0.977 | locus YBR160W, strain CDC28, stronger effect = lower value 0.958 | locus YDL017W, strain CDC7, stronger effect = lower value 0.978 | locus YDL028C, strain MPS1, stronger effect = lower value 0.96 | [4] 0.977 | locus YDL108W, strain KIN28, stronger effect = lower value 0.957 | locus YDL132W, strain cdc53, stronger effect = lower value 0.954 | locus YDL214C, strain PRR2, stronger effect = lower value 0.916 | locus YDR052C, strain DBF4, stronger effect = lower value 0.988 | locus YDR054C, strain cdc34, stronger effect = lower value 0.953 | locus YDR226W, strain ADK1, stronger effect = lower value 0.962 | locus YDR477W, strain SNF1, stronger effect = lower value 0.904 | locus YER123W, strain YCK3, stronger effect = lower value 0.898 | locus YER133W, strain GLC7, stronger effect = lower value 0.918 | locus YFL009W, strain cdc4, stronger effect = lower value 0.948 | locus YFL029C, strain CAK1, stronger effect = lower value 0.956 | locus YFR003C, strain YPI1, stronger effect = lower value 0.973 | locus YFR019W, strain FAB1, stronger effect = lower value 0.964 | locus YFR028C, strain CDC14, stronger effect = lower value 0.949 | locus YGR040W, strain KSS1, stronger effect = lower value 0.888 | locus YGR052W, strain FMP48, stronger effect = lower value 0.923 | locus YGR092W, strain DBF2, stronger effect = lower value 0.831 | locus YHR079C, strain IRE1, stronger effect = lower value 0.905 | locus YHR082C, strain KSP1, stronger effect = lower value 0.924 | locus YHR205W, strain SCH9, stronger effect = lower value 0.933 | locus YIL147C, strain SLN1, stronger effect = lower value 0.961 | locus YJL095W, strain BCK1, stronger effect = lower value 0.885 | locus YJL128C, strain PBS2, stronger effect = lower value 0.923 | locus YJL157C, strain FAR1, stronger effect = lower value 0.919 | locus YJR016C, strain ILV3, stronger effect = lower value 0.972 | locus YJR066W, strain TOR1 (second series), stronger effect = lower value 0.858 | locus YJR066W, strain TOR1, stronger effect = lower value 0.896 | locus YKL048C, strain ELM1, stronger effect = lower value 0.969 | locus YKL067W, strain YNK1, stronger effect = lower value 0.9 | locus YKL101W, strain HSL1, stronger effect = lower value 0.917 | locus YKL193C, strain SDS22, stronger effect = lower value 0.959 | locus YKL203C, strain TOR2, stronger effect = lower value 0.986 | locus YLR133W, strain CKI1, stronger effect = lower value 0.959 | locus YLR403W, strain SFP1, stronger effect = lower value 0.922 | locus YML070W, strain DAK1, stronger effect = lower value 0.916 | locus YMR001C, strain CDC5, stronger effect = lower value 0.969 | locus YMR205C, strain PFK2 (second series), stronger effect = lower value 0.948 | locus YMR277W, strain FCP1, stronger effect = lower value 0.946 | locus YNL006W, strain LST8, stronger effect = lower value 0.955 | locus YNL020C, strain ARK1, stronger effect = lower value 0.931 | locus YNL161W, strain CBK1, stronger effect = lower value 0.97 | locus YNL183C, strain NPR1, stronger effect = lower value 0.904 | locus YNL207W, strain RIO2, stronger effect = lower value 0.962 | locus YNL222W, strain SSU72, stronger effect = lower value 0.95 | locus YNL307C, strain MCK1 (second series), stronger effect = lower value 0.902 | locus YOL078W, strain AVO1, stronger effect = lower value 0.96 | locus YOL136C, strain PFK27, stronger effect = lower value 0.901 | locus YOR061W, strain CKA2, stronger effect = lower value 0.912 | locus YOR119C, strain RIO1, stronger effect = lower value 0.918 | locus YOR231W, strain MKK1, stronger effect = lower value 0.908 | locus YOR329C, strain SCD5, stronger effect = lower value 0.965 | locus YPL031C, strain PHO85, stronger effect = lower value 0.894 | locus YPL153C, strain RAD53, stronger effect = lower value 0.866 | locus YPL204W, strain HRR25, stronger effect = lower value 0.868 | locus YPL209C, strain IPL1, stronger effect = lower value 0.976 | locus YPR025C, strain CCL1, stronger effect = lower value 0.968 | locus YPR106W, strain ISR1, stronger effect = lower value 0.954 | locus YPR111W, strain DBF20, stronger effect = lower value 0.938 | strain NNK1, stronger effect = lower value 0.975 | strain TSCII, stronger effect = lower value 0.963
